From PubChem BioAssay (NCI)
This is part of a sample that, as a whole, favours compounds with a hit. Of some 83,000 tested, about 20% had one in any assay.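 Single-dose data. Exposure time 48 hours. Values below 10 considered active.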 Values without a mark were called inactive. The source made the active and inactive calls.

Test system: A549/ATCC NSCLC
Assay: NCI-60 one-dose screen, 48 h (100 = growth as untreated, 0 = no growth, -100 = all killed)
Conditions: 10 µM unless noted

Compound	growth
c1cc2[nH]ncc2cc1-c1nc2ccc3[nH]ncc3c2c2c1CCCC2	5.84% (active)
C#CCOc1cccc(Nc2ncnc3c(NC(=O)C=C)cccc23)c1	27.5%
N#Cc1cnc(NCCc2ccncc2)nc1-n1cnc2ccccc21	53.5%
CCOC(=O)c1c(NC(=O)c2ccc(C(C)C)cc2)sc2c(CN(C)C)c(O)ccc12	77%
COc1ccc(N2CCC(=O)NC2=S)cc1	108%
Oc1c(Cl)cc(Cl)c2ccc(Cn3cc(-c4cc(F)cc(F)c4)nn3)nc12	102%
CO/N=C(/C)c1ccc(NC(=O)CSc2nnc(-c3ccncc3)n2-c2ccccc2)cc1	68.4%
O=C1c2cccnc2C(=O)c2c1c(C(=O)NCCn1ccnc1)c1ccccn21	1.78% (active)
O=C1NC(=O)c2c1c1c3ccccc3ccc1c1[nH]c3ccc(Br)cc3c21	18.8%
Cc1ccc(-c2nc3nc(-c4ccccc4)nc(N4CCNCC4)c3o2)cc1	-84.5% (active)
CC(C)(C)n1cc(-c2ccnc(NCCNS(=O)(=O)c3cccc(F)c3)c2)c(-c2ccccc2)n1	79.9%
Cc1c(-n2nnc(-c3nc4ccccc4s3)c2N)c(=O)n(-c2ccccc2)n1C	105%
